# Where a name gives a salt, the structure may show the parent alone.
# How the values were obtained:
# Assay in all cases: thermal shift delta Tm vs DMSO control; higher = stronger stabilization (binding)
# Conditions in all cases: 12.5 µM; protein concentration 2 µM
# [1] = tested on: LOC_OS04G57630-cb004
# Method in brief: (§1)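 Rice kinase domain constructs were expressed in E. coli, purified, and tested by differential scanning fluorimetry with compound added in DMSO. Each well of a 96-well plate held 19.5 μl of 2 μM kinase in 100 mM potassium phosphate pH 7.5, 150 mM NaCl, 10% glycerol and 5 × SYPRO Orange, and fluorescence was read from 25°C to 95°C at 0.05°C/s. The melting temperature shift is the mean of triplicates, taken against protein with DMSO alone after Boltzmann fitting.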
# [2] = tested on: LOC_OS05G07850-cb002
# Method in brief: as §1
# [3] = tested on: LOC_OS05G16824-cb004
# Method in brief: as §1
# [4] = tested on: LOC_OS05G28520-cb001
# Method in brief: as §1
# [5] = tested on: LOC_OS05G30820-cb001
# Method in brief: as §1
# [6] = tested on: LOC_OS05G43570-cb004
# Method in brief: as §1
# [7] = tested on: LOC_OS06G16330-cb003
# LOC_OS06G16330-cb003, sequence (as listed by the source): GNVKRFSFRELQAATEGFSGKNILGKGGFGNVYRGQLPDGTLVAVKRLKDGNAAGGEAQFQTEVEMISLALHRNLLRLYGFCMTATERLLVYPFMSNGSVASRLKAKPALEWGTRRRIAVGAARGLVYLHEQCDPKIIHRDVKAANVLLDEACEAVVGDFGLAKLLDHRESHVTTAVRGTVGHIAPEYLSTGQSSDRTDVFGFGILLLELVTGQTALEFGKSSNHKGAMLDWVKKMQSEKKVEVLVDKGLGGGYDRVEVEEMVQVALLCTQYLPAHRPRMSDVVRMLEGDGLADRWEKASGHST
# Method in brief: as §1
# [8] = tested on: T1, LOC_OS06G22820-cb001
# T1 sequence (whole entry): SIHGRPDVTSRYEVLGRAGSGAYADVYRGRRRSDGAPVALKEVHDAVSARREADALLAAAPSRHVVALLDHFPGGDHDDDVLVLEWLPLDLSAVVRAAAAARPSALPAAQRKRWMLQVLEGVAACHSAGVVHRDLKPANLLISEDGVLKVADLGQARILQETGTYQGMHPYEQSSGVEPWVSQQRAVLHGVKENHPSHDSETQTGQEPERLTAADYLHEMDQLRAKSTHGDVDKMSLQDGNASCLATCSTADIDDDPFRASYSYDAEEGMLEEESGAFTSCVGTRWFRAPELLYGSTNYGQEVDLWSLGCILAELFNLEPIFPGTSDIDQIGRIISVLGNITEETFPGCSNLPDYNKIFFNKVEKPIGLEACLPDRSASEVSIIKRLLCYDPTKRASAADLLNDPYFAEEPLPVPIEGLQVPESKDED
# Method in brief: as §1
# [9] = tested on: LOC_OS07G06570-cb004
# Method in brief: as §1
# [10] = tested on: LOC_OS07G07230-cb001
# Method in brief: as §1
Compound,thermal shift delta Tm [1] [°C],thermal shift delta Tm [2] [°C],thermal shift delta Tm [3] [°C],thermal shift delta Tm [4] [°C],thermal shift delta Tm [5] [°C],thermal shift delta Tm [6] [°C],thermal shift delta Tm [7] [°C],thermal shift delta Tm [8] [°C],thermal shift delta Tm [9] [°C],thermal shift delta Tm [10] [°C]
Cc1cc(F)c(Nc2ncnc3cc(OCc4ccccc4)ccc23)cc1O,-0.1,1.29,-1.22,1.19,0.76,1.17,-0.11,1.28,2.49,0.37
OC1CCC(Nc2ncc3nc(Nc4c(F)cc(F)cc4F)n([C@H]4CCOC4)c3n2)CC1 (stereo not given in full) [Tanzisertib(CC-930)],-0.03,0.72,2.14,0.46,0.23,0.42,-0.07,0.59,1.81,0.44
FC(F)(F)c1ccc(Nc2nc3ccc(Oc4ccnc(-c5ncc(C(F)(F)F)[nH]5)c4)cc3[nH]2)cc1 [Raf265 derivative],1.36,0.46,7.37,1.01,0.29,1.6,1.16,0.73,1.65,0.27
O=C(/C=C/c1ccc2ccccc2n1)c1ccncc1,3.08,9.31,4.2,0.46,0.47,0.37,1.41,0.76,0.69,0.31
COc1cc2ncnc(Sc3nnc(C)s3)c2cc1OC,0.11,4.44,-0.85,0.25,0.64,0.17,2.49,0.32,1.21,1.4
O=C(Nc1cnn2ccc(N3CCC[C@@H]3c3cc(F)ccc3F)nc12)N1CC[C@H](O)C1 [Larotrectinib (LOXO-101) sulfate],-0.61,5.23,0.04,0.01,0.53,0.03,2.16,0.35,0.63,0.56
COc1ccc(/C=C/C(=O)C2(C(=O)/C=C/c3ccc(OC)c(OC)c3)CCCCC2)cc1OC,-0.06,0.62,-3.56,0.12,0.75,0.25,-0.37,0.49,2.62,0.7
Cc1cc(Nc2cc(CN3CCOCC3)c3nc(C)c(Cc4ccc(Cl)cc4F)n3n2)n[nH]1,1.33,11.1,6.97,1.47,1.14,0.39,9.97,-0.03,0.22,-0.28
CC(C)NC(=O)C1CCC(n2c(NC(=O)c3ccc(F)cc3)nc3ccc(CN4CCC(C(C)(C)O)CC4)cc32)CC1 (stereo not given) [Belizatinib (TSR-011)],6.67,8.98,13,4.12,0.47,0.09,4.55,0.48,1.37,0.49
Cc1cc(Nc2ncnc3ccc(-c4ccc(CNCCS(C)(=O)=O)o4)cc23)ccc1Oc1ccn2ncnc2c1 [HER2-Inhibitor-1],2.09,6.61,2.73,1.2,0.57,0.41,3.81,0.78,1.57,0.55
O=C(Nc1cccnc1)c1cc(-c2ccnc(F)c2)ccc1OCc1ccccc1,0.47,4.72,1.19,0.34,0.36,-0.18,-0.02,0.4,0.99,0.03
CC(C)N(CCC(=O)c1ccc2ccccc2c1)Cc1ccccc1,0.41,4.18,-2.65,-0.95,-1.16,-0.34,-1.31,-1.34,0.13,0.23
C[C@@H](N)c1ccc(C(=O)Nc2ccnc3[nH]ccc23)cc1,0.16,3.37,-0.56,0.67,0.3,0.84,2.93,0.59,0.72,-0.1
CN1CCCN(C(=O)c2cccc(-c3ccc(/C=C4/C(=O)Nc5ccc(Cl)cc54)o3)c2)CC1,2.23,6.78,4.08,1.14,0.63,0.58,1.36,0.37,2.41,0.77
CC(C)(C)c1cnc(CSc2cnc(NC(=O)C3CCNCC3)s2)o1,-0.47,0.35,-1.08,0.48,0.47,0.31,0.18,2.84,0.7,-0.01
COC(=O)N[C@@H](C)CNc1nccc(-c2cn(C(C)C)nc2-c2cc(Cl)cc(NS(C)(=O)=O)c2F)n1 [Encorafenib (LGX818)],-0.17,5.07,-3.57,0.85,0.58,0.22,1.92,0.46,1.58,0.67
CN(C)C/C=C/C(=O)Nc1ccc(C(=O)Nc2cccc(Nc3ncc(Cl)c(-c4c[nH]c5ccccc45)n3)c2)cc1,2.1,11.2,11.9,4.57,5.85,1.59,11.2,0.86,1.53,0.68
COc1ccc(COc2cc3oc(=O)c4cc(C(C)O)ccc4c3cc2OC)cc1 (stereo not given) [Palomid 529 (P529)],0.55,0.39,-3.05,0.84,0.78,0.66,0.23,0.68,0.97,0.03
Cc1cc(Nc2cc(N3CCN(C)CC3)nc(/C=C/c3ccccc3)n2)n[nH]1 [ENMD-2076 L-(+)-Tartaric acid],4.1,11.2,10.9,5.68,1.55,0.7,5.83,0.62,1.73,0.39
CCOc1cc(C(=O)N2CCC(N3CCN(C)CC3)CC2)ccc1Nc1ncc2c(n1)N(C1CCCC1)c1ccccc1C(=O)N2C,-0.22,1.11,0.71,0.22,0.32,0.17,0.04,0.34,0.95,-0.25
CCCCCCCCCC(=O)CC(O)S(=O)(=O)O (stereo not given) [Sodium Houttuyfonate],0.61,0.71,-0.1,0.13,0.21,0.52,-8.96,-0.11,0.7,0.34
Nc1nc(Nc2ccc(S(N)(=O)=O)cc2)nn1C(=O)c1c(F)cccc1F,1.19,12.5,8.94,0.98,1.95,0.82,8.67,-0.12,1.81,0.21

Compound,thermal shift delta Tm [1] [°C],thermal shift delta Tm [2] [°C],thermal shift delta Tm [3] [°C],thermal shift delta Tm [4] [°C],thermal shift delta Tm [5] [°C],thermal shift delta Tm [6] [°C],thermal shift delta Tm [7] [°C],thermal shift delta Tm [8] [°C],thermal shift delta Tm [9] [°C],thermal shift delta Tm [10] [°C]
COc1cc(Nc2ncc(F)c(Nc3ccc4c(n3)N(COP(=O)(O)O)C(=O)C(C)(C)O4)n2)cc(OC)c1OC [R788 (Fostamatinib) Disodium],0.34,7.08,6.19,0.86,1.5,0.56,6.28,0.9,1.71,0.59
CC#CC(=O)N1CCC[C@H]1c1nc(-c2ccc(C(=O)Nc3ccccn3)cc2)c2c(N)nccn12 [Acalabrutinib (ACP-196)],0.54,1.21,-2.72,0.31,0.59,0.02,0.81,0.52,1.01,0.32
C=CC(=O)N1CC[C@@H](Oc2nc(Nc3ccc(N4CCC(N5CCN(C)CC5)CC4)cc3)c(C(N)=O)nc2CC)C1 [Naquotinib(ASP8273)],3.28,13.1,11.6,1.04,0.55,0.27,10,0.25,1.6,0.69
CC1=C(C(=O)Nc2cc3cn[nH]c3cc2F)C(c2ccc(C(F)(F)F)cc2)CC(=O)N1 (stereo not given),-0.15,0.48,-6.69,-0.3,0.33,1.08,-0.13,0.24,0.71,0.37
"COc1cc(F)c(F)c(Nc2ccc(I)cc2F)c1NS(=O)(=O)C1(C[C@H](O)CO)CC1 [Refametinib (RDEA119, Bay 86-9766)]",0.29,0.16,-0.08,1.02,0.34,0.4,0.11,1.27,0.72,0.01
COc1cc(N2CCN(C)CC2)ccc1Nc1ncc2c(n1)N(C)c1ccccc1C(=O)N2,0.23,3.08,-1.75,0.12,0.51,0.36,1.14,0.34,0.21,0.21
Cc1cc(Nc2nc(N[C@@H](C)c3ccc(F)cc3)c(C#N)cc2F)n[nH]1,0.47,11.9,8.62,-0.1,1.2,0.67,8.11,-0.41,0.19,0.12
CC[C@@](C)(Nc1ccnc(-c2c[nH]c3ncccc23)n1)C(=O)NCC(F)(F)F [Decernotinib (VX-509)],0.07,9.28,2.45,0.87,0.49,0.57,8.57,0.47,0.54,0.24
"O=C(c1ccc(F)c(F)c1Nc1ccc(I)cc1F)N1CC(O)([C@@H]2CCCCN2)C1 [Cobimetinib (GDC-0973, RG7420)]",0.22,0.2,-1.19,0.07,0.47,0.39,-0.17,0.43,1.59,0.43
C[C@]1(O)C[C@@H](c2nc(-c3ccc4ccc(-c5ccccc5)nc4c3)c3c(N)nccn32)C1 [Linsitinib (OSI-906)],0.91,1.48,1.1,0.92,0.67,0.81,0.92,0.94,1.13,0.34
Oc1c2ccccc2c2c3c(cccc13)N=N2,2.27,9.83,9.67,0.7,1.62,1,5.84,0.87,1.14,-0.13
C[C@@H](Nc1cc(F)cc(F)c1)c1cc(C(=O)N(C)C)cc2c(=O)cc(N3CCOCC3)oc12,0.46,-0.67,-4.22,0.89,0.53,0.2,-0.67,0.43,1.06,0.35
COc1ccccc1-c1cc(Nc2cccc(CS(N)(=O)=O)c2)ncn1,0.35,5.65,3.26,0.95,0.39,0.37,4.76,0.66,0.36,-0.22
CNC(=O)c1ccccc1Nc1nc(Nc2ccc(N3CCOCC3)cc2OC)ncc1Cl,1.29,11.8,5.34,0.37,0.69,0.1,4.89,0.54,1.58,0.57
Cn1nccc1Nc1nccc(-c2ccn([C@H](CO)c3ccc(Cl)c(F)c3)c(=O)c2)n1,0.08,2.78,-3.01,1.03,0.26,0.16,0.19,0.56,1.22,0.87
O=C(NC[C@H](O)CO)c1ccncc1Nc1ccc(I)cc1F,0.16,0.04,-2.59,-0.04,0.65,0.08,-0.12,0.62,0.95,0.62
Cn1cc(-c2ccc3nnc(C(F)(F)c4ccc5ncccc5c4)n3n2)cn1,0.16,1.31,0.65,0.54,0.28,0.51,1.54,0.92,1.14,-0.03
O=C(Nc1cccc(Cl)c1)Nc1ncc(CCNc2ncnc3ccsc23)s1 [SNS-314 Mesylate],2.15,7.18,2.52,1.77,0.46,1.08,4.68,1.24,0.91,-0.06
O=C1c2c(O)cc(O)cc2OC(c2ccc(O)c(O)c2)C1O (stereo not given) [Taxifolin (Dihydroquercetin)],0.11,3.32,-0.02,0.61,0.75,-0.08,-0.04,0.59,0.96,0.52
C=CC(=O)N1CCN(CCCn2c(=O)c(-c3c(Cl)c(OC)cc(OC)c3Cl)cc3cnc(NC)nc32)CC1,0.34,0.01,3.63,-0.19,0.06,0.18,-0.29,0.15,0.73,1.75
O=C(O)c1ccc(-c2c[nH]c3ncc(-c4ccccc4)cc23)cc1C1CCCC1,3.53,6.21,4.46,1.1,0.74,-0.07,10.4,0.29,-3.29,0.05
CC1(C)OC(=O)C=C[C@]2(C)[C@H]3CC[C@@]4(C)[C@H](c5ccoc5)OC(=O)[C@H]5O[C@]54[C@]3(C)C(=O)C[C@@H]12 [Obacunone],-0.08,-0.17,0.73,0.17,0.18,0.33,-0.35,0.3,1.76,0.44

# From the supplement of paper PMC9694430
